Assay results taken from PubChem BioAssay (NCI).
The panel holds about 83,000 compounds, 20% with a hit somewhere; the sample as a whole holds those more often.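 Results are percent growth after 48 hours of single-concentration exposure. 100 means growth as in untreated cells, lower positive values show inhibition; negative values down to -100 show cell death.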 Activity calls are given as the source filed them. Rule for the calls: active = growth percent below 10; inactive = the rest.

Assays:
Experiment in all cases: NCI-60 one-dose screen, 48 h (100 = growth as untreated, 0 = no growth, -100 = all killed)
[1] = test system: HOP-62 NSCLC; details: 10 µM unless noted
[2] = test system: HOP-92 NSCLC; details: 10 µM unless noted
[3] = test system: NCI-H522 lung; details: 10 µM unless noted
[4] = test system: A549/ATCC NSCLC; details: 10 µM unless noted
[5] = test system: COLO 205 colon; details: 10 µM
[6] = test system: MALME-3M melanoma; details: 10 µM unless noted
[7] = test system: SNB-75 CNS; details: 10 µM unless noted
[8] = test system: ACHN renal; details: 10 µM unless noted
[9] = test system: SR leukemia; details: 10 µM
[10] = test system: OVCAR-4 ovarian; details: 10 µM unless noted
[11] = test system: SK-OV-3 ovarian; details: 10 µM unless noted
[12] = test system: NCI-H322M lung; details: 10 µM unless noted
[13] = test system: SK-MEL-2 melanoma; details: 10 µM unless noted
[14] = test system: EKVX NSCLC; details: 10 µM unless noted
[15] = test system: TK-10 renal; details: 10 µM unless noted
[16] = test system: OVCAR-5 ovarian; details: 10 µM unless noted
[17] = test system: IGROV1 ovarian; details: 10 µM
[18] = test system: NCI/ADR-RES ovarian; details: 10 µM unless noted
[19] = test system: NCI-H226 lung; details: 10 µM unless noted

Measured: growth

COC[CH2][Hg][C]#[C][Hg][CH2]COC
active: [9] 8.96%
inactive: [1] 98.5% | [2] 111% | [3] 96.9% | [4] 99.1% | [5] 100% | [6] 104% | [7] 83% | [8] 98.7% | [10] 61.2% | [11] 96.5%

Cc1nnc([S-])s1.[Au+].c1ccc([PH+](c2ccccc2)c2ccccc2)cc1
active: [2] -76.6% | [3] -75.3% | [5] -31.7% | [6] -61.6% | [7] -76.3% | [13] -12.2% | [15] -61.5% | [8] -89.4% | [17] -25.4%
inactive: [12] 84.2% | [1] 28.2% | [4] 74.6% | [14] 56.4% | [16] 63.6% | [10] 36.2% | [18] 63.4%

NC(Cc1ccc2c(c1)OCO2)c1ccc2c(c1)OCO2 (centres undefined)
inactive: [19] 105% | [3] 97.2% | [4] 104% | [5] 99.9% | [7] 75.4% | [13] 107% | [14] 126% | [15] 105% | [8] 108% | [9] 83.9% | [16] 109% | [10] 101% | [11] 108%

C[C@]12CCc3sc(-c4ccc(Cl)cc4)nc3C1=CC[C@@H]1[C@@H]2CC[C@]2(C)C(=O)CC[C@@H]12
inactive: [19] 84.3% | [12] 82.6% | [1] 66% | [2] 98.6% | [4] 80.2% | [5] 97.2% | [6] 75% | [14] 72.3% | [8] 70.6% | [9] 10.9% | [11] 79.2% | [17] 92.5% | [18] 81.6%

Oc1c(Br)cc(Br)cc1Br.[Cu+2]
inactive: [12] 88.3% | [1] 121% | [2] 90.5% | [3] 88.7% | [6] 86.4% | [13] 95.3% | [15] 117% | [9] 90.8% | [16] 120% | [10] 87.4% | [17] 105%

CCCCOC(=O)c1ccccc1C(=O)O.CCCCOC(=O)c1ccccc1C(=O)O.[Cu+2]
inactive: [12] 104% | [1] 127% | [3] 95% | [4] 103% | [5] 101% | [6] 83.3% | [13] 117% | [15] 107% | [8] 112% | [9] 92.7% | [16] 126% | [10] 101% | [11] 93.4% | [17] 122% | [18] 111%

CC(=O)O[C@@H]1C2=C(C)C3(CC3)[C@@](C)(O)C(=O)C2=C[C@@]1(C)CO
active: [12] -5.44% | [1] -10.1% | [2] -21.1% | [3] -36.6% | [4] 6.08% | [6] -69.7% | [7] -85.7% | [13] -42.2% | [15] 4.18% | [8] -6.63% | [9] 4.56% | [16] 4.7% | [17] 3.81% | [18] -5.59%
inactive: [14] 13.6%

CC[C@]12C=CCN3CC[C@@]4(c5ccc(OC)cc5N(C)[C@H]4[C@@](O)(C(=O)OC)[C@@H]1OC(=O)CCCN1CCN(CCCC(=O)O[C@@H]4[C@]5(CC)C=CCN6CC[C@@]7(c8ccc(OC)cc8N(C)[C@H]7[C@@]4(O)C(=O)OC)[C@@H]65)CC1)[C@@H]32
active: [12] -88.5% | [1] -82.5% | [2] -63.3% | [3] -79.9% | [4] -81.4% | [6] -90.7% | [7] -94.3% | [13] -75.7% | [14] -88.4% | [8] -83.3% | [16] -87.8% | [10] -47.4% | [11] -88.7% | [17] -76.6%

CC1([N+](=O)[O-])COP(=O)(Nc2ccc(F)cc2)OC1 (centres undefined)
inactive: [19] 101% | [3] 89.4% | [4] 98.5% | [5] 107% | [6] 110% | [7] 95.6% | [13] 98% | [14] 115% | [15] 95.1% | [8] 98.8% | [11] 101% | [17] 103% | [18] 102%

O=C(CCc1ccco1)NC1CCN(CC2(c3ccc(Cl)cc3)CCC2)CC1
inactive: [12] 34.7% | [1] 39.3% | [8] 13.8% | [16] 53.2% | [11] 13.8% | [17] 30.1%
active: [3] -22.2% | [4] 8.74% | [5] -30% | [6] -17.9% | [13] -24.3% | [15] -0.211% | [18] 6.97%
